# Measurements: PubChem BioAssay AID504834 (National Center for Advancing Translational Sciences (NCATS), 2011)
# The campaign covered roughly 320,000 compounds. About 22,000 (6.9%) were called active. Inconclusive results (about 27%) are left out. What follows is part of a selection rich in actives, with near analogues and random picks from the rest. A number with no mark means an inactive call. Calls follow the shape of the dose curve; as a rule, active = well fitted inhibition curve with a large enough effect; inconclusive = small, poorly fitted or top-dose-only effect, or another doubt; inactive = no such curve, though single readings can be large or run the other way.
# Experiment: Primary qHTS for delayed death inhibitors of the malarial parasite plastid, 96 hour incubation
# Conditions: P. falciparum luciferase reporter growth; series mostly up to 28.7 µM; activity change, negative = inhibition: at the top concentration
# Outline: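 Readout is luminescence from an integrated firefly luciferase in P. falciparum. Red cells, 2% hematocrit and 0.05% parasitemia final, were cultured with compound through two parasite generations (96 hours) at 37 C, 5% CO2.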
# % is scaled to controls: 0 for no effect and ±100 for the full control effect; potency is read from the fitted curve at half-maximal effect.
SMILES,"activity change, negative = inhibition [%]",Potency
Cn1c(=O)[nH]c(=O)c2c1nc(Br)n2CCCCSc1nc2ccccc2o1,30.3,–
COc1ccccc1C(=O)NC(=O)COC(=O)c1ccco1,53.6,–
Cc1cccc(C(=O)Nc2ccc(C(=O)N/N=C/c3cccc(C)n3)cc2)c1,41.4,–
Oc1ccc(C2Nc3cccc4cccc(c34)N2)cc1,–,10.4 µM (active)
COc1ccccc1-c1nn(Cc2ccccc2)cc1C(=O)N1CCN(c2ncccn2)CC1,–,13.1 µM (active)
Cc1cccc(C(=O)N2CCCC(Nc3ccc(C(C)C)cc3)C2)n1 (stereo not given),25.2,–
CCn1ccnc1CNC(=O)CC1C(=O)NCCN1CCCc1ccccc1 (stereo not given),1.79,–
Cc1cc(C(F)F)nn1CC(=O)NC1CCCCCC1,-19.5,–
Cc1ccc(OCC(=O)Nc2ccccc2C(=O)NC2CC2)cc1,-22.2,–
Cn1c(N)c(C(=O)COC(=O)C23CC4CC(CC(C4)C2)C3)c(=O)n(C)c1=O,–,14.7 µM (active)
CCCOc1cccc(C(=O)NCCCNC(=O)c2cccnc2)c1,95.6,–
COc1ccc(CNC(=O)Cc2ccc(-c3ccccc3)cc2)cc1OC,-17.7,–
COc1ccc2cc(C(=O)C3CCCN(C(=O)c4sc(C)nc4C)C3)ccc2c1 (stereo not given),–,13.1 µM (active)
CC(=O)C1=C(C)NC(=O)NC1c1ccc2c(c1)OCO2 (stereo not given),42.1,–
Cc1cc(-c2ccc(C)c(S(=O)(=O)NCCCN(Cc3ccccc3)C(C)C)c2)on1,10.5,–
Cc1noc(/C=C/c2ccco2)c1S(=O)(=O)N1CCC(C(=O)N2CCc3ccccc32)CC1,-96.6,–
c1cc(-c2nn[nH]n2)ccc1CN1CCCCC1,14,–
O=C(Nc1ccc(CN2CCOCC2)cc1)c1cc(Cl)ccc1Cl,64.2,–
CCCC(O)(c1ccc(OC)cc1)C(CN(C)C)c1ccccc1 (stereo not given),–,14.7 µM (active)
CN(C(=O)COC(=O)Cn1cnc2c1c(=O)n(C)c(=O)n2C)C1(C#N)CCCCC1,14.8,–
Cc1ccc(C(=O)NNC(=O)c2ccc3c(c2)OCCO3)cc1,419,–
COc1cccc(OC)c1C(=O)N1CCN(Cc2cccnc2)CC1,0,–
CCS(=O)(=O)N1Cc2ccccc2CC1C(=O)Nc1ccc(OC)cc1OC (stereo not given),-16.9,–
Cc1ccc(S(=O)(=O)NCCSC(C)(C)C)cc1,38.2,–
Cc1noc(C)c1CSCC(=O)Nc1ccc(Br)cc1Cl,0.407,–
Cc1ccc(OCCNC(=O)CNC(=O)c2ccc(C)c(C)c2)cc1,15.4,–
CCCCCCCNC(=O)C1(CC2CC(c3cccc(Br)c3)=NO2)CCN(C(=O)c2cc(OCC)c(OCC)c(OCC)c2)CC1 (stereo not given),–,0.329 µM (active)
COc1ccc(NS(=O)(=O)c2cccc(C(=O)NCCc3ccc(S(N)(=O)=O)cc3)c2)cc1,-29.3,–
Cc1cc(C(C)(C)C)cc(S(=O)(=O)Nc2ccc(C(=O)O)cc2)c1C,23.8,–
CC(=O)NC(Cc1c[nH]c2ccccc12)C(=O)NCCc1ccccc1 (stereo not given),26.3,–
